Test results from PubChem BioAssay (NCI).
Compounds without any hit were thinned out: in the full panel of roughly 79,000, 15% have a hit. No stated cut-off is given here; in the data, active means growth inhibition above about 70%; inactive means the rest. *1 amine or outer side, *2 acyl side, *3 side chain or, on linkers, in order; H or OH if unused. Where a SMILES comes first, the peptide text is derived from it. Bridges are numbered along the chain shown (N, C = ends). [ ]: non-standard residue; d: D form. The star is where a group is joined. Fmoc = O=C(OCC1c2ccccc2-c2ccccc21)*; X9 = O=C(C(CCCCNO[*:3])N[*:1])[*:2]

Tests used:
[1] = NCI Yeast Anticancer Drug Screen. Data for the rad50 strain (AID 155);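 further: 0% = growth of vehicle-only cultures of the same strain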; conditions: S. cerevisiae rad50 strain growth inhibition; at 50.0 µM; hits give high values
In short: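 Growth of the mutant yeast was measured after compound exposure and referenced to vehicle-treated cultures.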

[2] = NCI Yeast Anticancer Drug Screen. Data for the mec2-1 strain (AID 157); conditions: S. cerevisiae mec2-1 strain, at 50.0 µM, hits give high values
In short: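 Growth inhibition is read against vehicle-treated controls after compound exposure of the mec2-1 yeast strain, which is defective in DNA damage repair or cell cycle control.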

[3] = NCI Yeast Anticancer Drug Screen. Data for the sgs1 mgt1 strain (AID 161);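 further: 0% = growth of cultures given vehicle only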; conditions: S. cerevisiae sgs1 mgt1 strain, at 50.0 µM, hits give high values
In short: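 Percent growth inhibition was derived by comparing compound-exposed mutant yeast with vehicle-exposed cultures. The strain carries alterations in DNA damage repair.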

[4] = NCI Yeast Anticancer Drug Screen. Data for the cln2 rad14 strain (AID 165);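 further: 0% = growth equal to vehicle treated cultures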; conditions: S. cerevisiae cln2 rad14 strain, at 50.0 µM, hits give high values
In short: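 Growth inhibition, relative to vehicle-treated controls, is the read-out. The test organism is a yeast strain with defined genetic alterations, cln2 rad14.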

[5] = NCI Yeast Anticancer Drug Screen. Data for the bub3 strain (AID 167); conditions: S. cerevisiae bub3 mutant strain, at 50.0 µM, hits give high values
In short: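 Whole-cell yeast assay. The mutant strain was incubated with compounds, and growth inhibition was determined by comparison with vehicle-treated cells.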

[6] = NCI Yeast Anticancer Drug Screen. Data for the mlh1 rad18 strain (AID 175); conditions: S. cerevisiae mlh1 rad18 strain growth inhibition; at 50.0 µM; hits give high values
In short: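 Cells of a genetically altered yeast strain, deficient in DNA damage repair, were treated with compound. Their growth was then compared with that of vehicle-treated cultures to give inhibition.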

Measured: growth inhibition

Cc1ccc2nc(NC(=O)OCc3ccccc3)sc2c1
inactive: [1] 4.1% | [2] 20.1% | [3] -11.8% | [4] 6.95% | [5] 8.6% | [6] 9.65%

CC(=O)OC1CCC2(C)C(CCC3(C)C2CCC2C4C5OC(=O)C4(CCC5(C)C)CCC23C)C1(C)C (stereo unspecified)
inactive: [1] -13% | [2] -23.9% | [3] -17.1% | [4] -5.2% | [5] -33% | [6] 4.6%

Oc1cccc(N2CCN(c3cccc(O)c3)CC2)c1
inactive: [1] 2.45% | [2] -26.9% | [3] 3.7% | [4] 9.15% | [5] 5.85% | [6] -15%

O=S(=O)([N-]c1nc2ccccc2nc1-[n+]1ccccc1)c1ccccc1
inactive: [1] 14% | [2] -0.2% | [3] 14.7% | [4] -7.25% | [5] -2.2% | [6] -22.6%

Cc1ccc(C)c2c(CC(=O)O)c[nH]c12
inactive: [1] -4.35% | [2] -11.2% | [3] -5.9% | [4] -15.6% | [5] 6.05% | [6] -2.5%

CCOC(=O)c1ccc(-c2ccc(C(=O)OCC)cc2[N+](=O)[O-])c([N+](=O)[O-])c1
inactive: [1] 14.8% | [2] 12.8% | [3] 11.8% | [4] 17% | [5] 9.7% | [6] 15%

CC(=O)OCC1OC(n2nc(/C=C/c3ccco3)c(=O)n(-c3ccccc3)c2=S)C(OC(C)=O)C(OC(C)=O)C1OC(C)=O (stereo unspecified)
inactive: [1] 57.5% | [2] 14.8% | [3] 61% | [4] 29.4% | [5] 16.4% | [6] 56.4%

COc1ccc(-n2c(N)c(C#N)c(C#N)c2-c2ccccc2)cc1
inactive: [1] 7.85% | [2] 8.6% | [3] -16.6% | [4] -4.95% | [5] -6.25% | [6] -49.1%

N#Cc1c(N)nc2c3c1NC(=O)C(C(N)=O)C3c1ccccc1O2 (stereo unspecified)
inactive: [1] 6.1% | [2] -3.15% | [3] 5.95% | [4] 2% | [5] -2.6% | [6] -22.4%

CN(C(=O)Cl)c1ccccc1
inactive: [1] 9.1% | [2] -9.35% | [3] 7.8% | [4] 8.6% | [5] 16.8% | [6] 16.8%

CSc1ccc(N=Cc2ccccc2O)cc1
inactive: [1] 11.2% | [2] -40% | [3] 22.2% | [4] 15.1% | [5] 8.85% | [6] 19.4%

CCOC(=O)/C(C#N)=C/c1ccc(C)o1
inactive: [1] 19.1% | [2] 3.1% | [3] 27.4% | [4] 33% | [5] 31.1% | [6] 35%

C=C1C(=O)OC2C1C(=O)C/C(C)=C/CCC1(C)OC21 (stereo unspecified)
inactive: [1] 35.6% | [2] 52% | [3] 63.2% | [4] 34% | [5] 66% | [6] 9.95%

CCc1c(C)c(C)c(C)c(C)c1C(C)=O
inactive: [1] -5% | [2] -22.4% | [3] -7.35% | [4] 20.1% | [5] 6.4% | [6] -26.6%

CCC1c2ccccc2[C@H]2C(c3ccccc3)=NN(c3ccccc3)[C@H]2N1CC (stereo partly specified)
inactive: [1] 26.6% | [2] -5.05% | [3] -0.7% | [4] -2.9% | [5] 1.5% | [6] 40.5%

CC(C)CC(C)C
inactive: [1] 17.9% | [2] -2.6% | [3] 20.7% | [4] 5.75% | [5] 13.4% | [6] 25.1%

O/N=C\c1cccc[n+]1Cc1ccc2ccccc2c1Br
inactive: [1] -1.7% | [2] 1.95% | [3] -7.55% | [4] -7.05% | [5] 10.7% | [6] -1.75%

CC(c1ccccc1)n1cnc2c(Cl)ncnc21 (stereo unspecified)
inactive: [1] 5% | [2] -16.7% | [3] 5.05% | [4] -0.5% | [5] 6.3% | [6] -17.2%

Oc1cncc2ccccc12
inactive: [1] 3.35% | [2] 5.2% | [3] 11.2% | [4] -1.35% | [5] 1.6% | [6] -4.85%

CCCOC(=O)C(CC)CC(C)C (stereo unspecified)
inactive: [1] -4.95% | [2] 2.85% | [3] -4% | [4] -22.7% | [5] 9.35% | [6] 14.8%

NC(=O)CNCc1ccccc1
inactive: [1] 0.3% | [2] -3.75% | [3] 12.7% | [4] -52% | [5] 0.25% | [6] 4.25%

Cc1ccc(C2(c3ccc(C)cc3)OCC(C)(CBr)CO2)cc1
inactive: [1] -30% | [2] -1.4% | [3] -20.4% | [4] -8.5% | [5] 1.6% | [6] -14.5%

NC(=O)CNC(=O)C1CCCN1C(=O)C1CCCCNOC(=O)CCC(NC(=O)OCC2c3ccccc3-c3ccccc32)C(=O)NC(Cc2c[nH]c3ccccc23)C(=O)N1 (stereo unspecified) (Fmoc-EW[X9]PG-NH2; ester 1-3; configuration not given here)
inactive: [1] -16.5% | [2] -14.7% | [3] -22.2% | [4] 18.4% | [5] 4.1% | [6] -6.35%

CCOC(=O)Cc1nc2ncncc2[nH]c1=O
inactive: [1] 3.25% | [2] 12.2% | [3] -1.8% | [4] 15.3% | [5] 2.35% | [6] -7.85%

CC1OC(c2ccc(Cl)cc2Cl)OC1C (stereo unspecified)
inactive: [1] 6.45% | [2] -0.9% | [3] 2.65% | [4] 0.7% | [5] 0.95% | [6] 1.5%

CCCCCC(=O)NC(=S)Nc1nn[nH]n1
inactive: [1] -38.8% | [2] -50.7% | [3] -39.1% | [4] -8.4% | [5] -25.3% | [6] -47.1%

NC1=C(O)C(=O)C(c2ccc3c(c2)CCC3)O1 (stereo unspecified)
inactive: [1] -24.5% | [2] -14.7% | [3] -22.4% | [4] -12.6% | [5] -14% | [6] -9.1%

C[C@@]1(N2C(=O)OC(c3ccccc3)C2=O)C(=O)N2CCS[C@@]21c1ccccc1 (stereo partly specified)
inactive: [1] 4.2% | [2] 2.6% | [3] 11.8% | [4] 11.3% | [5] 5.85% | [6] 1.25%

O=C(Nc1cc(C(F)(F)F)ccc1Cl)N(Cc1ccccc1)c1ccccc1
inactive: [1] -10.3% | [2] -15.9% | [3] -1.35% | [4] -74.2% | [5] -8.2% | [6] -8.7%

CCCCCCCCCCC(CCCCCCCCCC)C1CCCC1
inactive: [1] -12.3% | [2] 16.1% | [3] 0.7% | [4] -14.6% | [5] -12.8% | [6] -12.9%

CC(C)=Cc1ccccc1C1(C)C(c2ccccc2)=C1c1ccccc1
inactive: [1] -3.35% | [2] 8.6% | [3] -9.25% | [4] 26.1% | [5] -0.3% | [6] -3.6%

COc1ccc(Cc2cc3c(cc2OCCOC(C)=O)OCO3)cc1
inactive: [1] 16.8% | [2] 11.3% | [3] 10.4% | [4] 0.05% | [5] 15.2% | [6] 23.4%

O=C([O-])c1cc(I)cc(I)c1[OH2+].O=C([O-])c1cc(I)cc(I)c1[OH2+].[Mn+2]
inactive: [1] -1.55% | [2] -19.4% | [3] -6.2% | [4] -23.7% | [5] -46% | [6] 5.8%

COc1ccc(C[C@@H]2Cc3cc(OC)c(OC)cc3CN2C)cc1
inactive: [1] 27.4% | [2] 4.6% | [3] 19.6% | [4] 5.65% | [5] 10.9% | [6] 21.4%

O=C1NNC2NC(=O)C3(NN2C1=O)c1ccccc1-c1ccccc13 (stereo unspecified)
inactive: [1] -18% | [2] -21.5% | [3] 0.45% | [4] -5.8% | [5] -11.7% | [6] -15.4%

COc1cccc(N2C(=O)C3c4[nH]c5ccc(C)cc5c4C4CCC(C(C)(C)C)CC4C3C2=O)c1 (stereo unspecified)
inactive: [1] 12.7% | [2] -20.1% | [3] 13% | [4] 2.55% | [5] 1.4% | [6] -5.55%

O=C(O)c1ccc(-n2cnc3c(=O)[nH]cnc32)cc1
inactive: [1] -8.6% | [2] -12.9% | [3] -13.3% | [4] -9.45% | [5] -4.9% | [6] -7.85%

NC(CCC(F)(F)F)C(=O)O (stereo unspecified)
inactive: [1] -4.1% | [2] -7.95% | [3] 7.2% | [4] 18.6% | [5] 17.5% | [6] 6.65%

Cc1ccc(S(=O)(=O)N2CCC2c2ccccc2)cc1 (stereo unspecified)
inactive: [1] 4.55% | [2] -3.8% | [3] -17.9% | [4] -3.85% | [5] -17.9% | [6] -24.9%

CCCCCC(=O)Nc1cc(N)cc(C(=O)O)c1
inactive: [1] 4.25% | [2] 9.25% | [3] 9.5% | [4] -9.6% | [5] 0.1% | [6] -14.3%

O=[N+]([O-])CC1CCCCC1
inactive: [1] -2.7% | [2] -19.9% | [3] 6.85% | [4] 14.3% | [5] -1.3% | [6] 19.1%
